SARS 3CLpro inh = SARS-CoV 3CLpro protease inhibition | P0C6X7 | recombinant SARS-CoV 3CLpro, quenched FRET peptide cleavage | inhibition, % at 6 µM | 0.14% of 290,000 active; in the data active = inhibition above about 12%
VHR inh abs = DUSP3 (human) phosphatase inhibition; 0.52% of 290,000 active; P51452; recombinant VHR phosphatase, pNPP absorbance; AID 1654; inhibition, % at 13.3 µM; in the data active = inhibition above about 50%
Target sequence (P51452 whole entry, looked up): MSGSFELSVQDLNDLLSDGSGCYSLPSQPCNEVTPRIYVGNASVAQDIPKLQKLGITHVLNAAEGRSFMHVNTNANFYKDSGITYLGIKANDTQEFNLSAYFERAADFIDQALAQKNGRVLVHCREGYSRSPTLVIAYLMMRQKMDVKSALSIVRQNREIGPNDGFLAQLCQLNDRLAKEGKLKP
PriA SSB inh = K. pneumoniae PriA-SSBct interaction inhibition; AlphaScreen SSBct-PriA binding, biotinylated peptide; inhibition, % at 33 µM; 0.6% of 430,000 active; AID 1272365; in the data active = inhibition mostly above about 37%, no sharp cut-off; inactive = mostly below about 20%;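 note: plate controls were negative control peptide for no effect and reference peptide for full effect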
CCHF vOTU inh-1 = CCHFV vOTU protease inhibition; Pep-AMC fluorescence; inhibition, % at 11.5 µM; 0.55% of 370,000 active; AID 651958; note: 0% = vehicle wells with enzyme and 100% = no enzyme wells
Mtb hypoxia rep = Mtb hypoxia fluorescent reporter inhibition; AID 1159583; fluorescence inhibition, % (concentration not given with the values); M. tuberculosis hypoxia-regulated fluorescent reporter, fluorescence; 0.1% of 300,000 active; in the data active = fluorescence inhibition mostly above about 23%, no sharp cut-off; inactive = mostly below about 17%
CCHF vOTU inh-2 = confirmation of CCHF virus vOTU protease inhibitors | inhibition, % at 11.5 µM | 17% of 1,900 active | Recombinant CCHFV vOTU, Pep-AMC fluorescence | shares compounds with CCHF vOTU inh-1 | AID 686976
Active calls of the source: *; . = not tested or not shown. Most compounds without a hit are left out; they make up all but 1.3% or so of the library. Cut-off read from the data, not from the text of the source, unless noted: active = inhibition above about 30%; inactive = the rest.

SMILES | SARS 3CLpro inh | VHR inh abs | PriA SSB inh | CCHF vOTU inh-1 | Mtb hypoxia rep | CCHF vOTU inh-2
O=C(O)Cn1c2c(c3ccccc31)CCCC2 | 5 | 8 | 6 | 30* | . | -17
COc1ccccc1NC(=O)c1ccc(Cl)c(S(=O)(=O)NCc2ccco2)c1 | . | . | -1 | 33* | 10 | -28
O=C(CS(=O)(=O)c1ccc2c(c1)S(=O)(=O)N=CN2)N1CCN(c2ccccc2F)CC1 | . | . | -5 | . | . | .
Cc1ccc(-c2nc3ccc(Cl)cn3c2Cc2ccccc2C(F)(F)F)cc1 | . | . | . | 32* | . | -10
CNC(=O)C(=O)NCC1OCCN1S(=O)(=O)c1ccc([N+](=O)[O-])cc1 (stereo not given) | 4 | 0 | -11 | -1 | 8 | .
CCNC(=O)N1CCN(c2ccc(N3CCN(C(=O)NCC)[C@@H](C)C3)c(C)c2)[C@H](C)C1 | . | . | . | 35* | . | -12
NC(=S)N/N=C/c1ccc(/C=N/NC(N)=S)cc1 | -1 | 2 | . | 36* | . | 3
CCOc1ccc(C)cc1S(=O)(=O)Nc1ccc2c(c1)N(C(=O)COC)CCC2 | . | . | -1 | . | . | .
Cc1cc(C(=O)N/N=C2\CC(=O)c3ccccc32)c(C)n1-c1ccc(F)cc1 | -3 | 9 | . | 61* | . | 19
O=C(Cc1ccc(Cl)cc1)NCCn1nc(-c2ccc(F)cc2)ccc1=O | . | . | 0 | . | . | .
Cc1cc(=O)c2c(o1)C(=O)c1occc1C2=O | . | . | 5 | 106* | . | 48*
COc1ccc(N2C(=O)C3CC=C(Cl)CC3C2=O)cc1 (stereo not given) | -2 | 23 | -5 | 2 | 8 | .
CCN(c1ccc(OC)cc1)S(=O)(=O)c1cc(-c2cc(C)no2)ccc1OC | 3 | -5 | 3 | 31* | -1 | -18
CSc1ccccc1OCc1cc(C(=O)N(C)Cc2cc(C)[nH]n2)no1 | -4 | -6 | 3 | 5 | 8 | .
COc1ccc(Cc2nnc(SCC(=O)Nc3ccc(Cl)c(Cl)c3)n2N)cc1 | . | . | -2 | . | . | .
COc1cccc2sc(NC(=O)c3cc([N+](=O)[O-])cc([N+](=O)[O-])c3)nc12 | . | . | 4 | . | . | .
CCN1C(=O)[C@H]2[C@@H](c3ccc(OC)cc3)N[C@]3(CCCN(Cc4cccn4C)C3=O)[C@H]2C1=O | . | . | . | 30* | . | -2
O=C(N=C1SC2CS(=O)(=O)CC2N1c1ccc(Br)cc1F)C1CC1 (stereo not given) | -2 | 34 | 1 | 1 | 0 | .
Cc1ccc(Nc2ncnc3c2oc2ccccc23)cc1 | 0 | 33 | -18 | -3 | 21 | .
O=C(Nc1ccc(F)cc1)N1CCN(c2ccc(-c3ccncc3)nn2)CC1 | . | . | -24 | . | . | .
O=S(=O)(N=C1C=CC(=NS(=O)(=O)c2ccccc2)c2ccccc21)c1ccccc1 | . | . | . | 72* | . | 68*
Cc1cccc(OCC(=O)Nc2ccc(CN3CCOCC3)cc2)c1C | -2 | 16 | 1 | 35* | 6 | -8
COc1ccc(N2CCN(CCNS(=O)(=O)c3ccc(NC(C)=O)cc3)CC2)cc1 | . | . | -7 | . | . | .
CC1(C)CC(=O)C=C(Nc2ccc(Br)cn2)C1 | 1 | 3 | 2 | 31* | 0 | -1
COc1ccc(C(=O)N/C(=C\c2ccco2)C(=O)NCCCn2ccnc2)cc1 | 1 | -18 | -1 | -13 | -4 | .
SMILES | SARS 3CLpro inh | VHR inh abs | PriA SSB inh | CCHF vOTU inh-1 | Mtb hypoxia rep | CCHF vOTU inh-2
O=C(Cc1ccc2c(c1)OCO2)NN=Cc1ccc([N+](=O)[O-])o1 | . | . | -2 | 32* | 8 | 0
NC(=O)C1Cc2ccccc2N1C(=O)Cc1ccc(F)cc1 (stereo not given) | . | . | 7 | . | . | .
CSc1ccc(/C=C(/NC(=O)c2ccco2)C(=O)N2CCOCC2)cc1 | -1 | 18 | -13 | 30* | 8 | -15
Cc1cccc(Cn2nc(-c3ccc(Br)cc3)ccc2=O)c1 | . | . | -8 | . | . | .
Nn1cnnc1N/N=C/c1ccc(Cl)cc1Cl | 4 | -13 | . | 102* | . | -17
Cc1nc(N2CCOCC2)nc(N2CCCCC2)c1[N+](=O)[O-] | -3 | -4 | 11 | 44* | 5 | -9
O=S1(=O)NC2c3ccccc3CC2O1 (stereo not given) | -9 | 13 | -14 | 37* | 2 | -5
c1ccc2c(c1)NCC1CCCN21 (stereo not given) | 6 | 44 | 10 | 37* | 6 | -1
CCCNC1=C(N(C(C)=O)c2cccc(F)c2)C(=O)c2ccccc2C1=O | 2 | -11 | 17 | 70* | 8 | 46*
Cc1noc(C2CCN(C(=O)CCCc3ccccc3)CC2)n1 | . | . | 5 | . | . | .
CCCC(=Nc1ccc(N)cc1)C1=C(O)C(C(=O)OC)C(C)(C)CC1=O (stereo not given) | 2 | 15 | 11 | 103* | 8 | 3
CC1CCc2c(sc(NC(=O)c3ccco3)c2C(=O)O)C1 (stereo not given) | 0 | 10 | -5 | 32* | 16 | 0
COCCN(C(=O)CSc1nn(-c2ccc(F)cc2)c(=S)s1)c1c(N)n(CC(C)C)c(=O)[nH]c1=O | . | . | 3 | 5 | 7 | .
Cc1cc([N+](=O)[O-])c(NCCCO)c([N+](=O)[O-])c1 | . | . | 24 | . | . | .
Cc1cc(NC(=O)CCCN)on1 | . | . | -4 | . | . | .
CCOC(=O)N1CCN(C2=C(NS(=O)(=O)c3ccc(C)cc3)C(=O)c3ccccc3C2=O)CC1 | 0 | 10 | 26 | 82* | -10 | 81*
CCOc1ccccc1C(=O)NCc1cc(-c2ccncc2)n(C)n1 | . | . | -4 | . | . | .
COc1ccc(CC(=O)Nc2ccc3c(c2)OCC(C)(C)C(=O)N3CCC(C)C)cc1OC | . | . | -2 | . | . | .
CCn1c(COc2cccc(C)c2)nnc1SCC(=O)Nc1cccc(C(=O)O)c1 | -2 | 15 | -7 | 7 | . | .
COc1ccc(N)c2c1OCCC2=O | -1 | -3 | 3 | 57* | -4 | -13
O=C(Nc1ccc2c(c1)OCO2)N1CCN(c2ccccc2)CC1 | -3 | 32 | 0 | 10 | 10 | .
CN(C)/N=C\c1ccc(/C=N/NC(N)=S)cc1 | . | . | 20 | . | . | .
COc1ccc(O)c(C(c2c(C)[nH][nH]c2=O)c2c(C)[nH][nH]c2=O)c1 | 5 | 22 | -4 | 84* | . | -15
CC(C)CS(=O)(=O)C1=NN2C(=N)/C(=C\c3ccc(OC(=O)c4ccco4)cc3)C(=O)N=C2S1 | 9 | 1 | -7 | 37* | . | 5
COc1cc(C=C2C(=O)C=CC2=O)ccc1O | . | . | . | 41* | . | -11
SMILES | SARS 3CLpro inh | VHR inh abs | PriA SSB inh | CCHF vOTU inh-1 | Mtb hypoxia rep | CCHF vOTU inh-2
Cc1ccccc1-c1nc(CS(=O)(=O)CC(=O)NCCc2ccccc2)c(C)o1 | 0 | -64 | -4 | 39* | -4 | -5
O=C1N=C2SCCN2C1=Cc1ccccc1Cl | . | . | . | . | 5 | .
COc1ccc(-n2c(C)cc(C)c(C(C)=O)c2=S)cc1 | 0 | 39 | -15 | 1 | 0 | .
Cc1ccc2nc(N3C(=O)C(O)=C(C(=O)c4ccco4)C3c3ccc(O)cc3)sc2c1 (stereo not given) | 8 | -19 | . | 25 | . | .
O=C(NCC[C@H](O)c1ccccc1)NCc1ccc(F)cc1 | . | . | -12 | . | . | .
CCOC(=O)C1=C(Cc2ccc(C)cc2)C(=O)c2ccccc2C1=O | -3 | 12 | . | 96* | . | -9
O=C(O)CCCNc1cc(N2CCN(C(=O)c3ccco3)CC2)c2noc3c2c1C(=O)c1ccccc1-3 | 3 | 36 | 41* | 32* | . | 81*
CC(C)(C)OC(=O)N1CCCC(C(=O)Nc2cccc(C(=O)NCCCCc3ccccc3)c2)C1 (stereo not given) | . | . | -1 | 35* | . | -3
O=C(N1CCC(Oc2ncccc2Br)CC1)C1(c2ccccc2)CCOCC1 | . | . | -27 | . | . | .
